Bioassay records deposited in PubChem BioAssay by several laboratories.
Compounds with a hit are over-represented: about 4.9% of the library has one in this group of screens.
MPTP inh – mitochondrial permeability transition pore inhibitors, primary screen, biochemical, isolated mouse mitochondria, absorbance. 360,000 compounds, 1.4% hits. AID 602449, 2012. inhibition, % at 10 µM. Ca2+ swelling absorbance, 30 min;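 active = inhibition of 50% or more, scaled per plate between neutral and stimulator controls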;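 also: 0% = DMSO wells given calcium and 100% = 1 mM EGTA wells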
Platelet DG rel – inhibitors of platelet dense granule secretion, primary screen, cell-based, MLPCN, human platelets; human platelet-rich plasma, SFLLRN dense granule ATP release, luminescence; inhibition, %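 (compounds screened at 7.5 µM in platelet-rich plasma)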; 300,000 compounds, 0.22% hits; AID 1663, 2009;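 active = mean replicate score, as percent of positive control, at or above 50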
dFosB act – activators of delta FosB homodimer, primary screen, biochemical, fluorescence polarization, TAMRA-CDK5 oligo, single point | Protein FosB (Mus musculus), P13346 | purified delta FosB; percent of positive-control signal above neutral wells | activation, % at 25 µM | 340,000 compounds, 0.99% hits;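 active = mean activation above about 17%, with every replicate also reaching it, limit read from the data, passing the limit was not always enough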
Target sequence (P13346 whole entry, looked up): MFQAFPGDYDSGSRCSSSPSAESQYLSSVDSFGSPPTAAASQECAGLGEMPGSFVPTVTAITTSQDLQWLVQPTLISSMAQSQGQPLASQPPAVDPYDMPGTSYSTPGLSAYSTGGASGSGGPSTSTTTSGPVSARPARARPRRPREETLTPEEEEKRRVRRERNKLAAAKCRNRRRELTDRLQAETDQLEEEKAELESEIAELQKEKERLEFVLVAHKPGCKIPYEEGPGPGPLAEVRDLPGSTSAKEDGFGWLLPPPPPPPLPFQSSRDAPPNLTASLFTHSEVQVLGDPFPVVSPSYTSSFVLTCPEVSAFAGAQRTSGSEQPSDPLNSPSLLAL
HSP90 refold inh – HSP90 inhibitors, primary screen, cell lysate, luminescence; Heat shock protein HSP 90 (rabbit reticulocyte lysate; luciferase refolding); Rabbit reticulocyte lysate, luciferase refolding luminescence, 3 h; 290,000 compounds, 0.91% hits; inhibition, % at 5.6 µM;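 active = inhibition above the screen-wide mean plus 3 SD, computed separately per campaign, cut at about 16% in these data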;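 also: 0% = DMSO wells and 100% = 60 µM geldanamycin wells; inhibitors lower the luminescence because luciferase stays unfolded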
HSF-1 act – HSF-1 activators, primary screen, NIH3T3-HGL cells, MG132 stress, luminescence, single point; NIH3T3-HGL HSF-1 luciferase reporter, 8 h; 100% = twice DMSO control signal; 300,000 compounds, 1.7% hits; AID 504408, 2011; activation, % at 9 µM;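 active = mean replicate activation of at least 50% with a set share of replicates each reaching 50%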;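 also: 0% = median of the neutral control wells and 100% = twice that signal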
HSF1 inh – HSF1 inhibitors in luciferase reporter cells, primary screen, cell-based, NIH3T3, luminescence | NIH3T3-HGL HSE-luciferase, MG132-induced, luminescence 8 h; active compounds read low | activity change, negative = inhibition, % at 7.5 µM (by protocol) | 300,000 compounds, 0.77% hits | AID 2098, 2009;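 active = more than half of replicate wells show activity change below -50%, luminescence cut by over half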;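 also: luciferase reports HSF-1 transcriptional activity via heat shock element; 0% = median of DMSO wells and -100% = zero luminescence signal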
MPTP counter – fluorescence retest of MPTP screen hits in isolated mitochondria, single concentration; inhibition, % at 10 µM; shares compounds with MPTP inh; AID 624504, 2012; membrane potential, Rhodamine 123 fluorescence; 5,000 compounds, 78% hits; in the data active = inhibition above about 22%;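 also: 0% = DMSO vehicle and 100% = positive control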
MPTP swell DR – mitochondrial permeability transition pore inhibitors, dose response, biochemical, absorbance, uHTS hits; shares compounds with MPTP inh; isolated mitochondria swelling; IC50, µM; 780 compounds, 58% hits; AID 651561, 2012; in the data active = IC50 below about 20 µM
MPTP counter DR – fluorescent counter-screen in isolated mitochondria, dose response, counter-screen for MPTP inhibitor project, biochemical, fluorescence, uHTS hits | shares compounds with MPTP inh | isolated mitochondria counterscreen, fluorescence read-out | IC50, µM | 780 compounds, 49% hits | AID 651564, 2012; in the data active = IC50 below about 80 µM
Active calls of the source: *; ! = not confirmed by another sample.

Results for N#C/C(=C/c1ccc(N2CCCC2)c([N+](=O)[O-])c1)c1nc2ccccc2[nH]1 ?
MPTP inh: 53*; Platelet DG rel: 1; dFosB act: -7; HSP90 refold inh: 3; HSF-1 act: 38; HSF1 inh: 3; MPTP counter: 35*

What do the screens show for `CC(C)(C)c1ccc(-c2cn(-c3ccc(Br)cc3)c3[n+]2CCCS3)cc1`?
MPTP inh: 53*; Platelet DG rel: 3; dFosB act: -11; HSP90 refold inh: 1; HSF-1 act: -11; HSF1 inh: -7; MPTP counter: 99*

What do the screens show for `O=C(Cc1ccc(S(=O)(=O)N2CCOCC2)s1)Nc1cc(C(F)(F)F)cc(C(F)(F)F)c1`?
MPTP inh: 69*; dFosB act: -4; MPTP counter: 78*

Results for COc1ccc(CNC(=O)c2c(O)c3cccc4c3n(c2=O)CCC4)cc1 ?
MPTP inh: 81*; Platelet DG rel: -7; dFosB act: -3; HSP90 refold inh: 5; HSF-1 act: 9; HSF1 inh: -3; MPTP counter: -14

Results for CCCCNc1c(-c2ccc(OC)c(SC(C)CC)c2)nc2ccc(C)cn12 (stereo unspecified) ?
MPTP inh: 59*!; dFosB act: -7; MPTP counter: 99*

Results for CN(Cc1ccccc1)C(=O)COC(=O)CCNC(=O)c1ccccc1Cl ?
MPTP inh: -1; Platelet DG rel: -54; dFosB act: 6; HSP90 refold inh: -3; HSF-1 act: 0; HSF1 inh: -1

Results for COc1ccc(NC(=O)/C(Cl)=C(/Cl)S(=O)Cc2ccccc2Cl)cn1 (stereo unspecified) ?
dFosB act: -10; HSP90 refold inh: 10

What do the screens show for `C/C(=N\NC(=O)c1ccc(-c2ccccc2)cc1)C1C(=O)c2ccccc2C1=O`?
MPTP inh: 76*; Platelet DG rel: -4; dFosB act: -12; HSP90 refold inh: -3; HSF-1 act: -17; HSF1 inh: 5; MPTP counter: 43*

What do the screens show for `O=C(NNC(=S)NC1CCCCC1)c1sc2ccccc2c1Cl`?
MPTP inh: 88*; Platelet DG rel: 1; dFosB act: -2; HSP90 refold inh: 0; HSF-1 act: 17; HSF1 inh: 14; MPTP counter: 79*

Results for O=c1oc2ccccc2cc1-c1cn2cccnc2n1 ?
MPTP inh: 0; Platelet DG rel: 8; dFosB act: -3; HSP90 refold inh: 1; HSF-1 act: 34; HSF1 inh: 14

How did CCc1nn(CC(=O)NCCCc2ccccc2)c(=O)c2cc3cc(F)ccc3n12 do in these assays?
MPTP inh: 0; Platelet DG rel: -4; dFosB act: inconclusive; HSP90 refold inh: -2; HSF-1 act: 1; HSF1 inh: -5

What do the screens show for `O=C(Nc1nnc(S(=O)(=O)N2CCCC2)s1)c1cccc([N+](=O)[O-])c1`?
MPTP inh: 6; Platelet DG rel: -14; dFosB act: 1; HSP90 refold inh: -7; HSF-1 act: 0; HSF1 inh: 4
